Experimental findings from PubChem BioAssay are described below.

One may read the inhibition as the relative decrease from the control value, in per cent.

In test [1] the target is Protein phosphatase methylesterase 1 (Homo sapiens) (UniProt Q9Y570). The test is described as follows: PME-1 inhibitor activity retest, confirmation, biochemical, fluorescence polarization, FP-Rh probe, triplicate (AID 2171).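 Note: 0% = enzyme with DMSO and 100% = wells lacking PME-1.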 The conditions noted are these: recombinant PME-1, FP-Rh probe fluorescence polarization; at 5.9 µM; stronger effect = higher value.
For test [2], the system named is transactivating tegument protein VP16 (Human herpesvirus 1). In words: VP16 transactivation reporter inhibitors, counter-screen for SRC2 inhibitor project, cell-based, luminescence, single concentration (AID 652007; in the data active = inhibition above about 36%). The conditions noted are these: cell-based VP16 transactivation luciferase reporter, at 8.9 µM, stronger effect = higher value. (In general: Counterscreens check selectivity or assay interference.)

Test [3] addresses Nuclear receptor coactivator 2 (Homo sapiens) (UniProt Q15596). In words: SRC2 coactivator transcriptional activity inhibitors, confirmation, cell-based, luminescence, HEK293, triplicate (AID 652008;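 active = mean inhibition above 46.5%, the solvent-only control mean plus 3 SD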;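 note: 0% = DMSO-treated cells and 100% = Gossypol at 36 µM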). The conditions noted are these: HEK293 GAL4-SRC2 luciferase reporter, at 8.9 µM, stronger effect = higher value. For orientation: A reporter such as luciferase makes a cellular process visible.

The nature of test [4]: StAR promoter reporter inhibitors, counter-screen for LRH-1 inverse agonist project, cell-based, luminescence, high throughput (AID 651611; in the data active = inhibition above about 28%). The conditions noted are these: StAR promoter luciferase reporter counterscreen, at 3.6 µM, stronger effect = higher value.
Test [5] concerns the target Nuclear receptor subfamily 5 group A member 2 (Homo sapiens) (UniProt O00482). The test is described as follows: LRH-1 (NR5A2) inverse agonists, retest, confirmation, cell-based, luminescence (AID 651613; in the data active = inhibition above about 42%;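 note: HEK293T cells co-transfected with LRH-1 and StAR promoter luciferase reporter; 0% = vehicle wells and 100% = parental cells lacking receptor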). The conditions noted are these: cell-based LRH-1 luciferase reporter, inverse agonism; at 3.6 µM; stronger effect = higher value.
The target of test [6] is Steroidogenic factor 1 (Homo sapiens) (UniProt Q13285). In words: SF1 (NR5A1) inverse agonists, counter-screen for LRH-1 inverse agonist project, cell-based, luminescence, high throughput (AID 651614; in the data active = inhibition above about 44%;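 note: cells cotransfected with StAR promoter reporter and SF1 expression vector; 0% = vehicle on cells with receptor and 100% = vehicle on cells lacking receptor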). The conditions noted are these: cell-based SF1 luciferase reporter, at 3.6 µM, stronger effect = higher value.
Test [7] can be described thus: VP16 transactivation reporter inhibitors, counter-screen for LRH-1 inverse agonist project, cell-based, luminescence, high throughput (AID 651615; in the data active = inhibition above about 33%). The conditions noted are these: Gal4-VP16 luciferase reporter cells, at 3.6 µM, stronger effect = higher value.
Test [8] concerns the target Oxysterols receptor LXR-beta (Homo sapiens) (UniProt P55055). The test is described as follows: LXR agonists, Gal4 luciferase reporter, confirmation, counter-screen for hcDAF-12 agonist project, cell-based, luminescence, HEK293, H. contortus campaign (AID 743027;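 active = mean percent activation of the reporter above a cutoff set as the average over tested compounds plus their standard deviation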). The conditions noted are these: HEK293 Gal4-LXR tk-luc reporter, 24 h, at 6.8 µM, stronger effect = higher value, normalized: DMSO 0%, positive control 100%.

The subject of test [9] is Nuclear hormone receptor DAF-12 (Haemonchus contortus). In words: H. contortus DAF-12 receptor agonists, confirmation, cell-based, luminescence, HEK293, lit1-tk-luc, triplicate (AID 743032;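 active = mean activation across triplicate tests above the threshold derived from the earlier primary screen, cut at about 5.5% in these data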;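 note: 0% = DMSO only wells and 100% = 3 µM Δ7-dafachronic acid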). The conditions noted are these: HEK293 hcDAF-12 lit1-tk-luc reporter, at 6.8 µM, stronger effect = higher value, % of Δ7-dafachronic acid response.
The test system of test [10] is DAF-12 nuclear receptor (Heterodera glycines), GAL4-LBD fusion. In words: H. glycines DAF-12 receptor agonists, confirmation, cell-based, luminescence, HEK293, GAL4-LBD fusion (AID 743050;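 active = mean activation over triplicate wells above the hit cutoff derived from the earlier primary screen, cut at about 11% in these data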;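 note: 0% = DMSO low control and 100% = 2 mM sodium butyrate high control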). The conditions noted are these: HEK293 GAL4-hgDAF12 luciferase reporter, agonist mode; at 6.8 µM; stronger effect = higher value; percent of butyrate response.
In test [11] the target is Oxysterols receptor LXR-beta (Homo sapiens) (UniProt P55055). The test is described as follows: LXR agonists, Gal4 luciferase reporter, confirmation, counter-screen for hgDAF-12 agonist project, cell-based, luminescence, HEK293, H. glycines campaign (AID 743051;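 active = mean activation of the triplicate above a set limit carried over from the primary screen, none filed active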). The conditions noted are these: 24 h, at 6.8 µM, stronger effect = higher value.
Test [12] addresses Platelet-activating factor acetylhydrolase (Homo sapiens) (UniProt Q13093). In words: pPAFAH (PLA2G7) enzyme inhibitors, confirmation, biochemical, fluorescence polarization, human (AID 463230;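 active = mean inhibition of the triplicate above the hit cutoff set for the earlier primary screen, cut at about 25% in these data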;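 note: 0% = enzyme with DMSO and 100% = wells lacking pPAFAH enzyme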). The conditions noted are these: recombinant pPAFAH, FP-Rh probe fluorescence polarization; at 3.39 µM; stronger effect = higher value.
A short description of test [13]: growth loss of phage-infected E. coli expressing H. pylori AddAB, confirmation, AddAB inhibitor project, absorbance, E. coli V3065, T4 phage, triplicate (AID 488942;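 active = mean inhibition above a set limit taken from the earlier primary screen, cut at about 13% in these data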;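 note: higher means less bacterial growth since AddAB block lets phage replicate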). The conditions noted are these: OD, at 11.9 µM, stronger effect = higher value, T4 phage with gene 2 nonsense mutations.
Test [14] can be described thus: growth loss of RecBCD+ E. coli with mutant T4 phage, counter-screen for AddAB inhibitor project, absorbance, V66 E. coli (AID 488955;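 active = mean inhibition above the mean of solvent-only control wells plus 3 SD, cut at about 4% in these data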;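 note: optical density read after an 18 h incubation at 37 °C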). The conditions noted are these: OD growth, at 11.9 µM, stronger effect = higher value.
Test [15] can be described thus: bacterial viability inhibition counter-screen, confirmation, counter-screen for AddAB inhibitor project, absorbance (AID 488956; in the data active = inhibition above about 25%). The conditions noted are these: absorbance (AddAB counterscreen), at 11.9 µM, stronger effect = higher value.
Test [16] deals with Platelet-activating factor acetylhydrolase IB subunit alpha1 (Homo sapiens) (UniProt Q15102). The test is described as follows: PAFAH1B3 enzyme inhibitors, confirmation, biochemical, fluorescence polarization, human (AID 493032;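 active = average inhibition over triplicate runs above the hit cutoff set in the earlier primary screen, cut at about 25% in these data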;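 note: 0% = enzyme with DMSO and 100% = wells lacking PAFAH1B3 protein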). The conditions noted are these: recombinant PAFAH1B3, FP-Rh activity-based probe, at 3.39 µM, stronger effect = higher value. Background: In fluorescence polarisation assays a small probe gives low polarisation when free and higher when bound to something large.

SMILES strings stand for the structures. Values without a mark were called inactive. Some of the results follow. Active and inactive are the calls of the source.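 Rule for the calls, unless noted: active = inhibition above the hit cutoff set in the earlier primary screen (cut at about 27% in these data); inactive = the rest.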

Sequence of Nuclear receptor subfamily 5 group A member 2 (Homo sapiens) (O00482 whole entry, looked up): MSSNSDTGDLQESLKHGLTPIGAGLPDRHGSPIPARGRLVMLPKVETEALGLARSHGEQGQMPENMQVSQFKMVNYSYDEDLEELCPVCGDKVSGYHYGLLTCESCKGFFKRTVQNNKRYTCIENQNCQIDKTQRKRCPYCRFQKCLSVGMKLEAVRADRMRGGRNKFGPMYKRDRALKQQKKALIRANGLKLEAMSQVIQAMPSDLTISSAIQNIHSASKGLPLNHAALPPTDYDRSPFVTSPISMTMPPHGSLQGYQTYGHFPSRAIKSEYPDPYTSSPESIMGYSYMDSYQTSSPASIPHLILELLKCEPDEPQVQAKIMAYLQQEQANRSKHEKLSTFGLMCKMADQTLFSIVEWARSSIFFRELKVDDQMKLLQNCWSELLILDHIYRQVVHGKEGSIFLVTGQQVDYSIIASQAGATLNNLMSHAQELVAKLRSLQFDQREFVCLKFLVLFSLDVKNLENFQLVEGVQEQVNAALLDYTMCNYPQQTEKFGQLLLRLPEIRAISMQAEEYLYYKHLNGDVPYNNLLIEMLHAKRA
Sequence of Protein phosphatase methylesterase 1 (Homo sapiens) (Q9Y570 whole entry, looked up): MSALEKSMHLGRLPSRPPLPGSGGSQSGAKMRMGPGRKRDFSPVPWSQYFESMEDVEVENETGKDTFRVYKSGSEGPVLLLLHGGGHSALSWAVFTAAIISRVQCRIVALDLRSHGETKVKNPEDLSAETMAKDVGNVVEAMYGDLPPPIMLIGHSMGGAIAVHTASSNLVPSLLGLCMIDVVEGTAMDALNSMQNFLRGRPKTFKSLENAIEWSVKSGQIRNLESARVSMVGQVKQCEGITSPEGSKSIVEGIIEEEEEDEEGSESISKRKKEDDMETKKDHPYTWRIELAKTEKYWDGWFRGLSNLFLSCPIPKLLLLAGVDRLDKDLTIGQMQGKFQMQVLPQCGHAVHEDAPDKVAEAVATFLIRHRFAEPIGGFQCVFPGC
Sequence of Steroidogenic factor 1 (Homo sapiens) (Q13285 whole entry, looked up, the tested form may be a part): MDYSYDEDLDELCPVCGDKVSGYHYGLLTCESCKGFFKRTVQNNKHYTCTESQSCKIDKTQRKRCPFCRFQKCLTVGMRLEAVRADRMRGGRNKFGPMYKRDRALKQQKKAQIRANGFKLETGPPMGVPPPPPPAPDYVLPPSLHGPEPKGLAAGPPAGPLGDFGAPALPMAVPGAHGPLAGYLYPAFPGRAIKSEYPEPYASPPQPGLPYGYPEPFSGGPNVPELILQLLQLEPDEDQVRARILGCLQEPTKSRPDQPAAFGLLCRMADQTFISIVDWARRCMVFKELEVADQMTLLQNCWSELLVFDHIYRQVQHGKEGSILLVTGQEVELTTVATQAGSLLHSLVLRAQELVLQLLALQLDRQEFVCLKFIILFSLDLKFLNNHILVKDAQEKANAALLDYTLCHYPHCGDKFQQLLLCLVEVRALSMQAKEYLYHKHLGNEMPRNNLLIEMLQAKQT
Sequence of Oxysterols receptor LXR-beta (Homo sapiens) (P55055 whole entry, looked up, the tested form may be a part): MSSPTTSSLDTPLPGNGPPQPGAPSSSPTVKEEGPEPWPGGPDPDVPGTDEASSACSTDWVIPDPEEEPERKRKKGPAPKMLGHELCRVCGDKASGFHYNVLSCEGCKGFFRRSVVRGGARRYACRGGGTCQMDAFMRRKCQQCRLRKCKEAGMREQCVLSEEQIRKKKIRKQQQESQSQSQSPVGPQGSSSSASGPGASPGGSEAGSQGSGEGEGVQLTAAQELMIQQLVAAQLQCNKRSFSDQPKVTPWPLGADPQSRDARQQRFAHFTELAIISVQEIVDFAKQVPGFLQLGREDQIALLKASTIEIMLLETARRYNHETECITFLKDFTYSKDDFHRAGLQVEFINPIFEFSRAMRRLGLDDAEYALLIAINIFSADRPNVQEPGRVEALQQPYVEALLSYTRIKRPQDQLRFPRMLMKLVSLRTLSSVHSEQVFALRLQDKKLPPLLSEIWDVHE
Sequence of Nuclear receptor coactivator 2 (Homo sapiens) (Q15596 whole entry, looked up, the tested form may be a part): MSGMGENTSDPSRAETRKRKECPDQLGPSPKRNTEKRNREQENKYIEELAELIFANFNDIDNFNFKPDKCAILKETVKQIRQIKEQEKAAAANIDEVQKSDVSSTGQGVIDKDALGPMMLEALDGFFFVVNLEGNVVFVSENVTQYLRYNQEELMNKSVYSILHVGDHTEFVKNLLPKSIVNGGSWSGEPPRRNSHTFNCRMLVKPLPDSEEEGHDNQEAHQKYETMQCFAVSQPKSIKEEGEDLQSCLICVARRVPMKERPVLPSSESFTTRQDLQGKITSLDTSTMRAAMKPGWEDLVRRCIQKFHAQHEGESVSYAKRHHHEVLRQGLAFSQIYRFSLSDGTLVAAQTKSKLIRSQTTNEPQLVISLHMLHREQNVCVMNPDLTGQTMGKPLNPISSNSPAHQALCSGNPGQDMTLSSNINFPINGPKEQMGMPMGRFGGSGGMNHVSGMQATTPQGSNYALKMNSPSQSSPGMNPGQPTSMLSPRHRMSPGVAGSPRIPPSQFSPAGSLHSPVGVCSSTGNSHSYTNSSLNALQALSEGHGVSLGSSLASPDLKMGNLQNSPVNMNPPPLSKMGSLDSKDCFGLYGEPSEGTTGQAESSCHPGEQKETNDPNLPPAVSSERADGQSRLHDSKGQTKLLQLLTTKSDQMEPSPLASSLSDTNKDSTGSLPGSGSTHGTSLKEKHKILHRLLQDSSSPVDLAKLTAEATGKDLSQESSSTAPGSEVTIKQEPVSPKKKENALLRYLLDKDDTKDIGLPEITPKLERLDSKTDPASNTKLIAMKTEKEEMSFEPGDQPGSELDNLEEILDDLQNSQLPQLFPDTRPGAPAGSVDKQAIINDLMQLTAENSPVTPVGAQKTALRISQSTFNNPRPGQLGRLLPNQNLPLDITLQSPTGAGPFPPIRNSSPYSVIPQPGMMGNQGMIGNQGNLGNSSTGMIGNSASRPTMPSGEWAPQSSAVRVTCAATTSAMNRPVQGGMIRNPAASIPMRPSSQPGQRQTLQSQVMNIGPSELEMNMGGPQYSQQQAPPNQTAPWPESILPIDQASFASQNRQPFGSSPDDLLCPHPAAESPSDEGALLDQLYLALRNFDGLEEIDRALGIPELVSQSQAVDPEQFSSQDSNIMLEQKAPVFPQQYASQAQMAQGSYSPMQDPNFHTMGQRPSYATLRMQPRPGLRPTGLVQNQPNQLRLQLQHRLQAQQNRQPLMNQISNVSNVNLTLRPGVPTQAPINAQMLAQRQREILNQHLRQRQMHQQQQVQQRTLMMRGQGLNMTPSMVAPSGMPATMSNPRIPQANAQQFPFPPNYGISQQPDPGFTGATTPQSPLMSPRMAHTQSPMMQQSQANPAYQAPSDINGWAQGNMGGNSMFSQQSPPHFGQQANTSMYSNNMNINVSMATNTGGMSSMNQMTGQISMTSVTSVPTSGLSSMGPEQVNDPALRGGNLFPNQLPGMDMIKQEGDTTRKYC
Sequence of Platelet-activating factor acetylhydrolase IB subunit alpha1 (Homo sapiens) (Q15102 whole entry, looked up): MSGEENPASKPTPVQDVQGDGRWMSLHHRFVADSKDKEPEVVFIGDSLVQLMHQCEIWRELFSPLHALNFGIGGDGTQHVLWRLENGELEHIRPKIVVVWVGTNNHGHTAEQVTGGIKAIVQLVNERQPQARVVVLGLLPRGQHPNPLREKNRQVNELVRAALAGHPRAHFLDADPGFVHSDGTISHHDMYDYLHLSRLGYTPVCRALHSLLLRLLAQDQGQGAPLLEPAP
Sequence of Platelet-activating factor acetylhydrolase (Homo sapiens) (Q13093 whole entry, looked up): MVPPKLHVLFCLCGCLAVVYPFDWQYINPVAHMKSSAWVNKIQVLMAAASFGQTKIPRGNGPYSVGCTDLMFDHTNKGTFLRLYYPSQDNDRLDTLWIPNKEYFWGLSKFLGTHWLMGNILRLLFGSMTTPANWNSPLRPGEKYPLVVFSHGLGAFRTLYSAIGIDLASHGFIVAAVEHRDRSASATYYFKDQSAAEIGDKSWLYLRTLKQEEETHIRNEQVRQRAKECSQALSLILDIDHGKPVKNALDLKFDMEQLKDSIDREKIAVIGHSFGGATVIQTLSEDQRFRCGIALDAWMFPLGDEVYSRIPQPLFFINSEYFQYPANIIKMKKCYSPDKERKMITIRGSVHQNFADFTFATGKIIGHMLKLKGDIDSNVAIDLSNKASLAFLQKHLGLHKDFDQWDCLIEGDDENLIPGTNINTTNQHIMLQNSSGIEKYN

Consider `COC(=O)N1C(=O)[C@](c2ccccc2)(C2CCCC2)N1C(=O)OC`, for which the inhibition in [1] is 86.9% (active); in test [2], -1.09%; in test [3] it was -4.92%.

Turning to `O=C1OC(Nc2cc(Br)cc3cccnc23)c2ccccc21` (configuration not stated), the inhibition in test [1] is 6.18%; in test [4], 16.4%; in test [5], 25.9%; in test [6], 31.6%; in test [7], 13.6%.

With `CN(c1ccccc1)S(=O)(=O)c1ccc(NC(=O)c2nc(S(C)(=O)=O)ncc2Cl)cc1`, the inhibition in test [1] is 24.2%; in test [2], 94.3% (active); in [3], 77.3% (active).

Regarding `COc1cc(/C=N/Nc2nc3ccccc3s2)ccc1O`, the inhibition in test [1] is 57.7% (active). Besides, the activation in [8] was 1.25%; in test [9] it was 12.4% (active); in test [10], 18.2% (active); in [11], 0.97%.

On to `CCCCn1c(NS(=O)(=O)c2ccccc2)c(S(=O)(=O)c2ccc(C)cc2)c2nc3ccccc3nc21`, for which the inhibition in test [1] is 11.6%; in [4], 15.2%; in [5], 19.7%; in test [6], 24.9%; in [7] it was -6.99%.

As to `Cc1cccc(-n2c3nc(=O)[nH]c(=O)c-3cc3cc([N+](=O)[O-])ccc32)c1`, the inhibition in [1] is 50.6% (active); in test [4] it was 20.4%; in test [5], 42.1% (active); in test [6], 47.4% (active); in test [7] it was 27.6%.

Regarding `O=[N+]([O-])c1cccc(-c2nc(-c3cccs3)c(-c3cccs3)[nH]2)c1`, the inhibition was 13% in test [1]; 19.7% in [4]; 55% (active) in [5]; 42.7% (active) in test [6]; -12.5% in test [7].

As for `NNC(=O)c1oc2nc(-c3ccccc3)cc(-c3ccco3)c2c1N`, the inhibition in test [12] is 18.2%.

For `O=C(c1[nH]ncc1-c1ccc(Cl)cc1)C1CO1` (configuration not stated), the inhibition in test [13] was 57.3% (active); in [14], 7.58% (active); in test [15], 34.3% (active).

As for `O=C1Nc2c(Br)cc(Br)cc2C1(O)N1CCOCC1` (configuration not stated), the inhibition in test [16] is 8.59%.

As to `CC(=O)N(C1=C(Cl)C(=O)c2ccccc2C1=O)c1ccc(C(=O)O)cc1`, in test [16], the inhibition was 25.6% (active).
